Several values for one entry are separate records, joined by “and”; a condition that tells them apart may be missing. Identical values can stand only once. Activity calls are given as the source filed them. Cut-off read from the data, not from the text of the source, unless noted: active = inhibition above about 80%; inactive = the rest.
How the values were obtained:
[1] = sensitizers of A549 cells to miR-34 induction, primary screen, imaging, A549 dox-inducible miR-34, nuclei and caspase counts (AID 1347080;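 active = compounds whose cell count with miR-34 switched on is under 0.7 times the count with it off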); conditions: A549 miR-34 inducible, Hoechst nuclei count, 48 h
[2] = survival rescue of mitochondrial mutant cells in low glucose, primary screen, MELAS cybrids, Rieske KO mouse fibroblasts, CellTiter-Glo (AID 1508586;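 active = mean z-score across replicates of 1.96 or higher in either the MELAS or the Rieske mutant cell line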;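 note: z relative to plate mean and SD of compound and empty wells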)
[3] = viability rescue of complex I mutant cybrids, primary screen, cell-based, galactose medium, ATP luminescence (AID 1645843;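 active = z-score of at least 1.8 in each of two replicates, scored against plate mean and spread of sample wells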;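 note: positive z means more ATP and so rescue of galactose-driven cybrid death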); conditions: complex I mutant cybrid cells, 72 h, stronger effect = higher value
[4] = LFS_MB_P medulloblastoma growth inhibition, cell-based, chromothripsis tumors, cisplatin or BGB combos (AID 1671449); conditions: LFS_MB_P medulloblastoma cells;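 note: cells exposed for 96 hours; 0% = vehicle DMSO and 100% = killing by high DMSO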
[5] = HDN33 neuroblastoma growth inhibition, cell-based, chromothripsis tumors, cisplatin or BGB combos (AID 1671450); conditions: HDN33 neuroblastoma cells, stronger effect = higher value;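 note: cells exposed to compound for four days; 0% = vehicle DMSO and 100% = cell killing by high DMSO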
[6] = ICB984 medulloblastoma cell growth inhibition, synergistic combos for chromothripsis tumors, cisplatin or BGB combos (AID 1671451; call rule not given here;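 note: cells exposed for 96 hours before readout; 0% = vehicle DMSO and 100% = killing by high DMSO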); conditions: ICB984 medulloblastoma cells, drug combinations, stronger effect = higher value
[7] = LFS_MB_1R medulloblastoma cell growth inhibition, synergistic combos for chromothripsis tumors, cisplatin or BGB combos (AID 1671452); conditions: LFS_MB_1R medulloblastoma cells, stronger effect = higher value;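 note: cells exposed for 96 hours before readout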
[8] = HTB85 osteosarcoma cell growth inhibition, synergistic combos for chromothripsis tumors, BGB or cisplatin IC20 combos (AID 1671453); conditions: HTB85 osteosarcoma cells, drug combinations, stronger effect = higher value;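 note: cells exposed for 96 hours before readout; 0% = vehicle DMSO and 100% = high DMSO killing control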
[9] = CRL2098 osteosarcoma cell growth inhibition, synergistic combos for chromothripsis tumors, BGB or cisplatin IC20 combos (AID 1671454); conditions: CRL2098 osteosarcoma cells, drug combinations, stronger effect = higher value;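 note: cells exposed for 96 h before readout; 0% = vehicle DMSO and 100% = killing by high DMSO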
[10] = HD-MB03 medulloblastoma cell growth inhibition, synergistic combos for chromothripsis tumors, BGB or cisplatin IC20 combos (AID 1671455; in the data active = inhibition above about 83%;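 note: 0% = vehicle DMSO and 100% = high DMSO as cytotoxic control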); conditions: HD-MB03 medulloblastoma cells, stronger effect = higher value
[11] = UWB1.289 ovarian carcinoma cell growth inhibition, synergistic combos for chromothripsis tumors, BGB or cisplatin combos (AID 1671456); conditions: UWB1.289 ovarian carcinoma cells, stronger effect = higher value;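 note: cells exposed to compound for four days; 0% = vehicle DMSO and 100% = killing by high DMSO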
[12] = LFS_MB_2R medulloblastoma cell growth inhibition, synergistic combos for chromothripsis tumors, cisplatin combos (AID 1671457); conditions: LFS_MB_2R medulloblastoma cells, stronger effect = higher value;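 note: cells exposed to compound for four days before readout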
[13] = MDA-MB-436 breast carcinoma cell growth inhibition, synergistic combos for chromothripsis tumors, BGB or cisplatin combos (AID 1671458; call rule not given here;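 note: cells exposed for 96 hours; 0% = vehicle DMSO and 100% = killing by high DMSO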); conditions: MDA-MB-436 breast carcinoma growth inhibition, drug combinations, stronger effect = higher value
[14] = UWB1.289_BRCA1 ovarian cancer growth, cell-based, BGB or cisplatin combinations (AID 1671459); conditions: UWB1.289 BRCA1 ovarian carcinoma, drug combinations, stronger effect = higher value
[15] = human astrocyte viability loss, single and combined drugs, cytotoxicity control for chromothriptic childhood tumor combination screen, cell-based, BGB or cisplatin IC20 combos (AID 1671460); conditions: Human astrocytes, drug combinations, stronger effect = higher value;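 note: cells exposed to compounds for 96 hours before viability readout; 0% = vehicle and 100% = killing control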
[16] = growth inhibition of BT084 medulloblastoma cells, cell-based, ICGC_MB145, cisplatin and BGB IC40 combos (AID 1671461); conditions: drug combinations, stronger effect = higher value;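 note: cells exposed to drugs for 96 hours; 0% = vehicle DMSO and 100% = high DMSO full killing control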
[17] = growth inhibition of RCMB18 medulloblastoma cells, cell-based, cisplatin and BGB IC40 combos (AID 1671462); conditions: stronger effect = higher value;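 note: cells exposed to compound for four days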
[18] = growth inhibition of CRL1545 osteosarcoma cells, cell-based, cisplatin and BGB IC20 combos (AID 1671464); conditions: stronger effect = higher value;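 note: cells exposed to compound for 96 hours before readout; 0% = vehicle DMSO and 100% = high DMSO killing control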
[19] = measured here: combination with BGB IC40, at 0.05 µM
[20] = measured here: with BGB IC20 combination, at 0.5 µM
[21] = measured here: with cisplatin IC20 combination, at 0.5 µM
[22] = measured here: combination with cisplatin, at 0.5 µM
[23] = measured here: combination with cisplatin, at 5 µM

Nc1ccn(C2CCC(CO)O2)c(=O)n1 (stereo not given)
fold change ([1]; stronger effect = lower value, cell number ratio, induced over uninduced): 0.958 (inactive) and 0.921 (inactive)
fold change ([1]; measured here: relative caspase fold change +Dox/-Dox): 1.84 and 0.793
cell count ([1]; measured here: total cells with miR-34 induction, stronger effect = lower value): 9800 and 8610
cell count ([1]; measured here: total cells without miR-34 induction): 10200 and 9350
z-score ([2]; MELAS cybrid survival, CellTiter-Glo 48 h, stronger effect = higher value): -0.101 (inactive)
z-score ([2]; Rieske KO mouse fibroblast survival, CellTiter-Glo 72 h): 0.566
z-score [3]: 0.445 (inactive)
inhibition ([4]; at 0.5 µM, stronger effect = higher value): -21% (inactive)
inhibition ([4]; measured here: combination with BGB IC20, at 0.005 µM): -12.9%
inhibition ([4]; measured here: combination with BGB IC40, at 0.005 µM): 8.5%
inhibition [4, 19]: -10.6%
inhibition ([4]; measured here: combination with cisplatin, at 0.5 µM, stronger effect = higher value): -35%
inhibition ([4]; measured here: combination with cisplatin, at 5 µM, stronger effect = higher value): -13%
inhibition ([5]; BGB combo, at 5 µM): -33.4%
inhibition ([5]; at 0.5 µM): -28.1% (inactive)
inhibition ([5]; cisplatin combo, at 5 µM): -14%
inhibition [5, 20]: -28.7%
inhibition [5, 21]: -15.2%
inhibition ([5]; single agent, at 5 µM): -52.9%
inhibition ([6]; BGB IC20 combo, at 0.005 µM): -1.06%
inhibition ([6]; BGB IC40 combo, at 0.005 µM): -15.6%
inhibition ([6]; BGB IC40 combo, at 0.05 µM): -24.6%
inhibition ([6]; at 0.5 µM): -11.4% (inactive)
inhibition ([6]; cisplatin combo, at 0.05 µM): -24.6%
inhibition ([6]; cisplatin combo, at 0.5 µM): -24.3%
inhibition ([6]; cisplatin combo, at 5 µM): 15.2%
inhibition ([6]; measured here: 5 uM single agent, at 5 µM): -2.52%
inhibition ([7]; at 0.5 µM): -18.2% (inactive)
inhibition [7, 19]: -11.6%
inhibition [7, 22]: -19.1%
inhibition [7, 23]: -44%
inhibition ([8]; at 0.5 µM): -28.2% (inactive)
inhibition ([8]; measured here: with BGB IC20, at 0.5 µM): -29.8%
inhibition ([8]; measured here: with BGB IC20, at 5 µM): -10%
inhibition ([8]; measured here: with cisplatin IC20, at 0.5 µM): -43.4%
inhibition ([8]; measured here: with cisplatin IC20, at 5 µM): -30.1%
inhibition ([8]; single agent, at 5 µM): -16.7%
inhibition ([9]; at 0.5 µM): -61.6% (inactive)
inhibition ([9]; measured here: combination with BGB at IC20, at 0.5 µM): -74.6%
inhibition ([9]; measured here: combination with cisplatin at IC20, at 0.5 µM): -68.6%
inhibition ([10]; at 0.5 µM): -9.09% (inactive)
inhibition ([10]; measured here: combo with BGB at IC20, at 0.5 µM): -13.9%
inhibition ([10]; measured here: combo with cisplatin at IC20, at 0.5 µM): -16.6%
inhibition ([11]; at 0.5 µM): 7.61% (inactive)
inhibition ([11]; measured here: inhibition with BGB combination, at 0.05 µM): -29.4%
inhibition ([11]; measured here: inhibition with cisplatin combination, at 0.05 µM): -3.05%
inhibition ([12]; at 0.5 µM): -6.12% (inactive)
inhibition [12, 22]: 0.862%
inhibition [12, 23]: 2.6%
inhibition ([13]; at 0.5 µM): -21.2% (inactive)
inhibition ([13]; measured here: BGB combination, at 0.5 µM): -29.5%
inhibition ([13]; measured here: BGB combination, at 5 µM): -21.7%
inhibition ([13]; measured here: cisplatin combination, at 0.5 µM): -25.6%
inhibition ([13]; measured here: cisplatin combination, at 5 µM): -2.99%
inhibition ([14]; BGB combination, concentration series, at 5 µM): -17.4%
inhibition ([14]; at 0.5 µM): -16.8% (inactive)
inhibition ([14]; cisplatin combination, concentration series, at 5 µM): -7.33%
inhibition ([15]; at 0.5 µM): -3.66% (inactive)
inhibition ([15]; measured here: combo with BGB IC20, at 0.5 µM): 2.88%
inhibition ([15]; measured here: combo with cisplatin IC20, at 0.5 µM): -17%
inhibition ([16]; at 0.5 µM): -0.679% (inactive)
inhibition ([16]; cisplatin combination, at 0.5 µM): -0.865%
inhibition ([16]; cisplatin combination, at 5 µM): -52%
inhibition ([16]; measured here: BGB IC40 combination 0.05 uM, at 0.05 µM): 24%
inhibition ([16]; single agent, at 5 µM): -28.3%
inhibition ([17]; at 0.5 µM): -1.7% (inactive)
inhibition ([17]; cisplatin combo, at 5 µM): 11.7%
inhibition ([17]; measured here: BGB IC40 combination, at 0.05 µM): -6.98%
inhibition [17, 22]: -10.2%
inhibition ([17]; single agent, at 5 µM): -30.2%
inhibition ([18]; at 0.5 µM): -50% (inactive)
inhibition [18, 20]: -14.8%
inhibition [18, 21]: -67.7%
inhibition ([18]; single agent, at 0.05 µM): 32.2%
inhibition ([18]; single agent, at 5 µM): 11.1%
